Assay results from PubChem BioAssay AID1460 (National Center for Advancing Translational Sciences (NCATS), 2008).
Among all 270,000 compounds or so, about 5,800 (2.1%) were called active. Roughly 16% stayed inconclusive and do not appear here. The call rests on the fitted dose curve; in most records, active means well fitted inhibition curve with a large enough effect; inconclusive means small, poorly fitted or top-dose-only effect; inactive means flat fitted curve, though single readings scatter. The entries come from a sample that favours actives as a whole. Where a call stands in place of a potency, no number is given.

Each molecule was assayed against Microtubule-associated protein tau (Homo sapiens) (UniProt P10636) (assay: qHTS for Inhibitors of Tau Fibril Formation, Thioflavin T Binding). Details: recombinant tau K18 P301L, heparin-induced fibrillization, ThT fluorescence; series mostly up to 57.4 µM.
Chain of Microtubule-associated protein tau (Homo sapiens) (P10636 561-689 P618L limits assumed): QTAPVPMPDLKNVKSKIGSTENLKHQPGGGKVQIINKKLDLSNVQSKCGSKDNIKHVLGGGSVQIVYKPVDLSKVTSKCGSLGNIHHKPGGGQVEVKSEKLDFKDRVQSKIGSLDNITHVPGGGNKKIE
Method in brief: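 ThT emission at 510 nm, taken 1 hr after adding 30 uM dye, quantifies aggregates formed when 20 uM heparin acts on human tau K18 P301L for 6 hr at 37 C.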
Further: nearly all actives have a fitted effect of over 55% in size.
Potency means the concentration at half of the fitted maximal effect.

Row | Compound | Potency
1 | COc1ccc2c(c1)C(C)=CC(C)(C)N2C(=O)CNCc1ccc2c(c1)OCO2 | inactive
2 | Cc1ccc(C(=O)COC(=O)CCCC(=O)NC2CCCCC2)cc1[N+](=O)[O-] | inactive
3 | COc1cc(NC(=O)Cn2c(=O)n(Cc3ccco3)c(=O)c3oc4ccccc4c32)cc(OC)c1 | inactive
4 | O=C(Nc1ccc(C(=O)OCc2cc(=O)n3nc(C4CC4)sc3n2)cc1)c1ccc(F)cc1 | inactive
5 | CC(C)(C)c1ccc(C(=O)Nc2ccc3c(c2)CCCN3C(=O)c2cccs2)cc1 | inactive
6 | COc1ccc(Cl)cc1C(=O)NNC(=S)NC(=O)/C=C/c1ccco1 | 11.2 µM (active)
7 | CC(=O)N/C(=C/c1ccc(Cl)cc1)C(=O)NCCc1c[nH]c2ccccc12 | inactive
8 | Cc1cccn2c(=O)c(/C=C3\SC(=S)N(CC(C)C)C3=O)c(NCCCOC(C)C)nc12 | inactive
9 | Cc1nc2ccccc2nc(=O)c1NNc1ccc([N+](=O)[O-])cc1 | 11.2 µM (active)
10 | CC(=O)Nc1cccc(/C(C)=N/NC(=O)c2ccccc2Cl)c1 | inactive
11 | CCCOc1cccc(C(=O)Nc2cccc(NC(=O)c3ccc(C(C)(C)C)cc3)c2)c1 | inactive
12 | CCOc1ccccc1N=C1NC(=O)CS1 | inactive
13 | CC1CCCCN1CCCNC(=O)Cn1ncc2c([nH]c3ccccc32)c1=O (centres undefined) | inactive
14 | Cn1c(=O)n(Cc2c(F)cccc2Cl)c(=O)c2c1nc1n2CCN1c1ccc(F)cc1 | inactive
15 | COc1ccc(-c2ccc(=O)n(CC(=O)Nc3ccc(Br)cc3F)n2)cc1 | inactive
16 | CC(C)c1ccc(C2CC(=O)N3CN(C4CCCCC4)CSC3=C2C#N)cc1 (centres undefined) | 22.4 µM (active)
17 | Cc1cccc(C(=O)N2CCc3cc(CNC(=O)Cc4ccc(F)cc4)ccc32)c1 | inactive
18 | COc1ccc(C2=NN(c3ccccc3)C(c3cccs3)C2)cc1 (centres undefined) | inactive
19 | O=C(NCC(c1ccco1)S(=O)(=O)c1cccs1)c1ccc(F)cc1 (centres undefined) | inactive
20 | Cc1ccnc(-n2sc3ccccc3c2=O)n1 | 14.1 µM (active)
21 | Cn1ccc2cc(S(=O)(=O)N3CCCC(C(=O)NCc4ccccc4F)C3)ccc21 (centres undefined) | inactive
22 | CCCCN=C1C([N+](=O)[O-])=CC=C2C1=NC1(CCCCC1)N2O | 8.91 µM (active)
23 | CCOC(=O)c1c(C)oc2nc(C)nc(N(CC(C)C)CC(C)C)c12 | inactive
24 | CCS(=O)(=O)N1CCC(n2c(C)nc3cccnc32)CC1 | inactive
25 | O=C(Nc1ccc2nc(SCCOc3ccccc3Cl)sc2c1)c1ccco1 | inactive

Row | Compound | Potency
26 | COc1ccc(C2CC(=O)N(Cc3ccccc3C)c3c2c(C)nn3-c2nc(C)cc(C)n2)c(OC)c1 (centres undefined) | inactive
27 | COc1cc(CNC2CCCC2)c(Br)cc1OCc1ccccc1 | inactive
28 | CCCOc1ccc(N2CC(C(=O)Nc3ccccn3)CC2=O)cc1 (centres undefined) | inactive
29 | Cc1ccc(Nc2ccc(C(N)=O)cc2[N+](=O)[O-])cc1 | inactive
30 | CN(Cc1ccccc1)c1ccc(-c2nc(-c3ccccc3)no2)cc1[N+](=O)[O-] | inactive
31 | O=C(Nc1ccc(F)cc1)N1CCN(c2ccc(F)cc2)CC1 | inactive
32 | O=C(NC1CC(=O)N(c2ccc(Cl)cc2)C1)C1CCCC1 (centres undefined) | inactive
33 | Cc1ccc(N2NC(=O)/C(=C/C=C/c3ccco3)C2=O)cc1C | 10 µM (active)
34 | Cc1cccc(C)c1Nc1c(-c2ccccc2O)nc2ncccn12 | inactive
35 | O=C(Nc1ccon1)c1sc2ccccc2c1Cl | inactive
36 | O=C(CSC1=NCCS1)Nc1nc(-c2ccccc2)cs1 | inactive
37 | CCOc1ccc(OCC)c(NC(=O)CN(c2ccc(C)cc2)S(=O)(=O)c2c(C)n[nH]c2C)c1 | inactive
38 | Cc1ccc(NN=Nc2nc3c([nH]2)c(=O)n(C)c(=O)n3C)cc1 | 28.2 µM (active)
39 | O=C(Nc1cccc([N+](=O)[O-])c1)Nc1ccc(Cl)cn1 | inactive
40 | Cc1ccc(/C=C/C(=O)Nc2cc(S(=O)(=O)N3CCCCCC3)ccc2OCC(F)(F)F)o1 | inactive
41 | COc1cccc(-c2cc(C(=O)Nc3ccc(C)cc3)[nH]n2)c1 | inactive
42 | O=C(Nc1ccccc1Cl)N1CCC(CN2CCCC2)CC1 | inactive
43 | Cc1ccc2cccc(NC(=O)C(C)Oc3ccc(C)c(C)c3)c2n1 (centres undefined) | inactive
44 | CC(=O)c1ccc(NC(=O)CSc2c(C(C)C)cnc3c2c(=O)n(C)c(=O)n3C)cc1 | inactive
45 | Cc1cc(OC(C)C(=O)Nc2sc3c(c2C(N)=O)CCCC3)ccc1Cl (centres undefined) | inactive
46 | COc1cccc(C(=O)Nc2ccc(N3CCCC3)cc2)c1 | 14.1 µM (active)
47 | Cc1ccc(C)c(NC(CC(=O)c2ccccc2)C(=O)OCC(=O)c2cccs2)c1 (centres undefined) | inactive
48 | O=C(CCN1C(=O)c2ccccc2C1=O)Nc1cccc(F)c1 | inactive
49 | C=CS(=O)c1sc(Cl)c(N2CCOCC2)c1[N+](=O)[O-] (centres undefined) | 8.91 µM (active)
50 | COc1cc(CN(C(=O)c2ccccc2Br)c2ccccn2)cc(OC)c1OC | inactive

Row | Compound | Potency
51 | CCOC(=O)c1csc(NC(=O)Nc2cccc(OC)c2)n1 | inactive
52 | Cc1cc(C)cc(NC(=O)CCCc2nc(-c3ccccc3Cl)no2)c1 | inactive
53 | C=Cc1ccc(Cn2c(C(=O)O)c(CNC3CCCC3)c3ccc(C)cc32)cc1 | inactive
54 | O=C(Nc1nc2cc3c(cc2s1)OCCO3)c1cccc(S(=O)(=O)N2CCOCC2)c1 | inactive
55 | CN(C)c1nc(=Nc2cccc(Cl)c2)ss1 | 25.1 µM (active)
56 | Cc1ccc(S(=O)(=O)c2c(Nc3cccc(Cl)c3)sc(C(=O)c3ccc4c(c3)OCO4)c2N)cc1 | inactive
57 | CNc1ccc(-c2nc(-c3ccco3)no2)cc1[N+](=O)[O-] | inactive
58 | COc1ccc(C(=O)Nc2ccc3c(c2)OCO3)cc1OC | inactive
59 | O=C1CSC2(C(=O)N(Cc3ccccc3)c3ccccc32)N1c1cccc(F)c1 (centres undefined) | inactive
60 | O=C(NNc1c2ccccc2nc2ccccc12)c1cc2ccccc2cc1O | 2 µM (active)
61 | CCOC(=O)c1c(C)[nH]c(C)c1S(=O)(=O)N1CCCC(C(=O)NCc2ccccc2Cl)C1 (centres undefined) | inactive
62 | COc1ccc(C(=O)NN2C(=O)C3C(c4ccccc4)C=CC(c4ccccc4)C3C2=O)cc1 (centres undefined) | inactive
63 | CN=C1C=C/C(=N/N=c2\ccn(O)cc2C)C=C1C | 6.31 µM (active)
64 | O=C(CSc1nc2c(c(=O)[nH]1)CN(Cc1ccc(F)cc1)CC2)Nc1ccccc1Cl | inactive
65 | COCCNC(=O)c1ccccc1NS(=O)(=O)c1ccc(C)c([N+](=O)[O-])c1 | inactive
66 | CCN1/C(=C\c2ccc3ccccc3[n+]2CC)Sc2cc(C)ccc21 | 15.8 µM (active)
67 | CCOC(=O)Cc1csc(NC(=O)CSc2ccc(Br)cc2)n1 | inactive
68 | COc1ccc(Cl)cc1C(=O)NNC(=S)NC1CCCC1 | inactive
69 | CCc1ccc(NC(=O)c2sc3nc4c(cc3c2N)CN(CC)CC4)cc1 | 10 µM (active)
70 | COc1ccccc1C1=Nc2cccc3cccc(c23)N1 | 11.2 µM (active)
71 | Cc1ccc(NC(=O)c2oc3ccccc3c2NC(=O)Cc2cccs2)cc1 | inactive
72 | CN(Cc1ccccc1)c1ncnc2onc(-c3ccc(F)cc3)c12 | inactive
73 | CCOC(=O)c1cnc2c(C)cc(C)cc2c1Nc1ccc(N2CCOCC2)cc1 | 11.2 µM (active)
74 | CCc1nn(CCCC(=O)NCc2ccc(C)cc2)c(=O)c2cc3occc3n12 | inactive
75 | CCc1nc2cccnc2n1-c1ccc(CC(=O)Nc2c(C)cccc2C)cc1 | inactive

Row | Compound | Potency
76 | COc1cc(OC)c(NC(=O)c2nc(-c3ccncc3)no2)cc1Cl | inactive
77 | Cc1ccc(C)c(N2CCN(c3ccc4cc(S(=O)(=O)N5CCC(C)CC5)ccc4n3)CC2)c1 | inactive
78 | CCCC(=O)Nc1ccc(C(=O)N/N=C/c2ccc[nH]2)cc1 | 15.8 µM (active)
79 | CCc1ccc(S(=O)(=O)n2ccnc2)cc1 | inactive
80 | CCOc1ccccc1C(=O)NCC(c1ccc(N(C)C)cc1)N1CCCC1 (centres undefined) | inactive
81 | CN(C(=O)CSc1nc2ccccc2n1Cc1ccccc1C#N)c1ccccc1 | inactive
82 | CCOC(=O)c1c(NC(=S)NC(=O)c2ccco2)sc2c1CCCC2 | inactive
83 | Cc1ccc(OCC(=O)OCc2cc(=O)n3nc(C4CC4)sc3n2)cc1C | inactive
84 | Cc1ccc(CCNC(=O)c2ccc(CNS(=O)(=O)c3ccc(C)cc3)cc2)cc1 | inactive
85 | O=[N+]([O-])c1ccc(N/N=C/c2ccccc2)cc1 | 3.55 µM (active)
86 | Cc1ccccc1CNC(=O)CSc1nnc(C)c2c(C)n(-c3ccccc3)nc12 | inactive
87 | O=C(NC1CCCCC1)c1cc([N+](=O)[O-])ccc1N1CCOCC1 | inactive
88 | CC1CCCN(c2nc3c(S(=O)(=O)c4ccc(C(C)C)cc4)nnn3c3ccsc23)C1 (centres undefined) | inactive
89 | COc1cc(C(=O)NCCc2csc3nc(-c4ccccc4C)nn23)cc(OC)c1OC | inactive
90 | CCc1nnc(NC(=O)c2nc3nccc(C)n3n2)s1 | inactive
91 | O=c1cc(N2CCN(Cc3ccccc3)CC2)c(-c2ccccc2)n[nH]1 | inactive
92 | O=C(NCc1ccccc1Cl)c1cccn1-c1nnc(N2CCCCC2)s1 | inactive
93 | CCN(CC)c1cc(NC2CCCCC2)c2c3c(onc13)-c1ccccc1C2=O | 11.2 µM (active)
94 | COc1cccc(CNCc2c(C(=O)O)n(Cc3ccc(C)cc3)c3cc(C)ccc23)c1OC | inactive
95 | Cc1cc(F)ccc1NS(=O)(=O)c1ccc(-n2cccn2)cc1 | inactive
96 | CCc1nnc(SCC(=O)Nc2cc(OC)ccc2OC)nc1CC | inactive
97 | CCCCn1c(=O)c2oc3ccccc3c2n(CC(=O)Nc2ccccc2OC)c1=O | inactive
98 | CCOC(=O)c1sc(NC(=O)COc2ncnc3ccccc23)c(C(=O)OCC)c1C | inactive
99 | CCNC(=O)N1c2ccccc2Sc2ccccc21 | inactive
